Shown are actives, neighbours in structure and some others; about 1.3% of the full set was active somewhere.
AMA1 RON2 block – inhibitors of Plasmodium falciparum AMA1-RON2 interaction; Potency, µM (highest dose often 58.2 µM), actives largely listed as inhibitors; AlphaScreen AMA1-biotinylated RON2 peptide binding; AID 720542; 0.2% of 360,000 active; further: nearly all actives have a fitted effect of over 45% in size
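AMA1 (3D7) with his tag at 25 nM final met compounds first, then biotinylated RON2 peptide at 25 nM; detection used donor plus acceptor beads, 10 µg/mL apiece, read by AlphaScreen after 30 min at room temperature.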
Vaccinia Venus – vaccinia inhibition (Venus reporter); Potency, µM (highest dose often 36.5 µM), usual class: inhibitors; 0.46% of 330,000 active; Vaccinia virus Venus reporter expression, fluorescence; AID 720580; calls by dose curve; tested in A549 cells; further: nearly all actives have a fitted effect of over 30% in size
Tb PYK inh – T. brucei pyruvate kinase inhibition; Q57TT1; TbPYK enzyme, Kinase-Glo Plus ATP luminescence, 45 min; Potency, µM (titrated, usually from 76.8 µM), most hits filed as inhibitors; 0.12% of 410,000 active; AID 624173; further: nearly all actives have a fitted effect of over 50% in size
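Readout: single end-point luminescence (Kinase-Glo Plus, 10 min). Reaction conditions were TbPYK/substrate plus 130 uM ADP, 45 min at RT, pH 7.2 TEA buffer. No-enzyme wells served as controls, and data were normalized before concentration-response fitting.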
RE007 growth inh – less growth of the S. pombe RE007 Vpr strain. S. pombe RE007 Vpr strain, BacTiter-Glo ATP luminescence, 24 h. Potency, µM (series often up to 92.2 µM), usual class: inhibitors. 0.21% of 360,000 active; active means well fitted falling curve with a large enough effect; inconclusive means small, poorly fitted or top-dose-only effect; inactive means no such curve, though single readings can be large or run the other way; further: nearly all actives have a fitted effect of over 50% in size
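Fission yeast RE007 carrying one integrated HIV-1 vpr copy, seeded at OD 0.01 in PMG+AL medium with 23 nL pinned compound. Grown 24 h at 30 degrees; viability read by BacTiter-Glo luminescence after 5 min.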
Vaccinia mCherry – inhibitors of vaccinia virus infection (mCherry reporter signal) | Vaccinia virus mCherry reporter infection, fluorescence | Potency, µM (doses to about 36.5 µM), usual class: inhibitors | 0.63% of 310,000 active; calls by dose curve; tested in A549 cells; further: nearly all actives have a fitted effect of over 35% in size
LmPK inh – LmPK (Leishmania mexicana) enzyme inhibition | Q27686 | Potency, µM (titrated, usually from 57.5 µM), most hits filed as inhibitors | 0.37% of 290,000 active | purified LmPK, Kinase-Glo ATP luminescence, 1 h | AID 1721
Target sequence (Q27686 whole entry, looked up): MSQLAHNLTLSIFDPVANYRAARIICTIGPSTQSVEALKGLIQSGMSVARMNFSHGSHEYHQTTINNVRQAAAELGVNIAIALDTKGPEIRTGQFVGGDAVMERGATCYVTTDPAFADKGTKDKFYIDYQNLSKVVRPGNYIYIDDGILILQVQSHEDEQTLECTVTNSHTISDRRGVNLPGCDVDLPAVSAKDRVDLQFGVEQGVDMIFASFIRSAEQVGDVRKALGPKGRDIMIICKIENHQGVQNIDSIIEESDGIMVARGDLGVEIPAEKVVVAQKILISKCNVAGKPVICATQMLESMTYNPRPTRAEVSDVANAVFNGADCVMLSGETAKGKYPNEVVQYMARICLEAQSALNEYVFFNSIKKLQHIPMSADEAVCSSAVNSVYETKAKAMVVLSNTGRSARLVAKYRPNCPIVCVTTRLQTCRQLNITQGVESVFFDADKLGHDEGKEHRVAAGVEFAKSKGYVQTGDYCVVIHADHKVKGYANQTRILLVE
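In 50 mM imidazole pH 7.2 with 7 mM MgCl2, LmPK (0.1 nM) turned over PEP (0.5 mM) and ADP (0.1 mM) for 1 h at room temperature. Luciferase read-out of ATP.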
Hits are given with their value; – = inactive; ? = inconclusive; · = no result given; [ ] = dose if it differs, or a comment. Unless noted, the call rests on the fitted dose curve; in most records, active means well fitted curve in the direction sought with a large enough effect; inconclusive means small, poorly fitted or top-dose-only effect, or another doubt; inactive means no such curve, though single readings can be large; an effect the other way counts as inactive or inconclusive.

SMILES | AMA1 RON2 block | Vaccinia Venus | Tb PYK inh | RE007 growth inh | Vaccinia mCherry | LmPK inh
Cn1c(NC2CCCCC2)cc(=O)n(C)c1=O | – | – | – | – | – | –
Cc1c(C(=O)NCCc2ccncc2)cnn1-c1nccc(-c2ccccc2C(F)(F)F)n1 | · | – | · | · | – | ·
N#CC1(NC(=O)COC(=O)c2cc(O)c3ccccc3c2O)CCCCC1 | – | – | 28µM | ? | – | ·
Nc1nc(-c2ccccc2)cc(-c2ccccc2O)n1 | – | 11.2µM | – | – | ? | –
CSc1nnc(CNS(=O)(=O)c2ccc(F)cc2F)n1-c1ccccc1C | · | – | · | · | – | ·
O=C(NCCc1nnc2n1CCN(Cc1ccc(F)c(F)c1)CC2)c1ccoc1 | · | – | · | · | – | ·
Cc1ccc(/C=C2\C(=O)NC(=S)N(c3ccccc3F)C2=O)s1 | – | – | 32µM | – | – | –
COc1ccc(C2C(C#N)=C(C)NC3=C2C(=O)c2ccccc23)cc1 (centres undefined) | – | – | – | – | – | –
CCN(CC)CCOC(=O)c1ccc(N/C=C(/C#N)c2nc(-c3ccc(OC)c(OC)c3)cs2)cc1 | 28µM | – | – | – | – | –
C=CCNc1nc(NCc2ccc(NC(C)=O)cc2)c2sc(-c3ccccc3)cc2n1 | – | 15.8µM | – | – | – | ·
Cc1ccc(C(C)CCN2CCOc3ccc(CN4CCOCC4)cc3C2)o1 (centres undefined) | · | – | · | · | – | ·
CCNC(=O)c1cc(NC(=O)COC)cc2nc(-c3ccncc3)n(C)c12 | · | – | · | · | – | ·
Cc1cc(C)c2sc(NC(=O)c3ccc([N+](=O)[O-])o3)nc2c1 | – | 11µM | – | – | ? | –
CC(c1ccon1)N(C)C(=O)c1cnn(-c2ncc3c(n2)-c2ccccc2CC3)c1C1CC1 (centres undefined) | · | – | · | · | – | ·
Nc1ccc2cc3ccc(N)cc3nc2c1 | · | · | – | · | · | ·
CCN(CC)c1ccc(CNc2ccc3c(c2)ncn3C(C)(C)C)cc1 | 28µM | – | – | – | ? | –
O=C(Nc1nc2ccccc2s1)c1ccc([N+](=O)[O-])o1 | – | · | – | – | · | –
COc1ccc2nc(NC(=O)c3ccc([N+](=O)[O-])o3)sc2c1 | – | ? | – | – | ? | –
Cc1ccc(Nc2nc(NCc3ccco3)c3ccccc3n2)cc1 | – | 11µM | – | – | ? | –
COc1cc(OC)c(OC)cc1/C=C1\CC(C)C/C(=C\c2cc(OC)c(OC)cc2OC)C1=O (centres undefined) | 32µM | · | – | – | · | –
O=C(N/N=C/c1c(O)ccc2ccccc12)c1ccc(Br)o1 | – | ? | – | – | 2.8µM | –
O=C(NCCO)c1cccc2c1C(=O)c1ccccc1-2 | – | – | – | – | – | –
COc1ccc(/C=N\NC(=O)c2ccccc2OC)cc1COc1ccccc1C | – | – | – | – | – | –
CCCCNc1c(-c2ccc(OC)c(Sc3ccc(OC)cc3)c2)nc2ccccn12 | – | ? | – | – | ? | ·
Cc1nc(C)n(CC(=O)N2CCOc3ccc(CN4CCN(C)C[C@@H]4c4ccccc4)cc3C2)n1 | · | – | · | · | – | ·
SMILES | AMA1 RON2 block | Vaccinia Venus | Tb PYK inh | RE007 growth inh | Vaccinia mCherry | LmPK inh
COc1cc(Cl)c(C)cc1N1C(=O)[C@@H]2C[C@H]1CN2Cc1ccccn1 | · | – | · | · | – | ·
CC(=O)NCCNc1nc(NC(C)C)nc2cc(-c3ccccc3)sc12 | – | – | – | –[18.4 µM] | – | ·
c1ccc(-c2nc(NCc3ccco3)c3ccccc3n2)nc1 | – | 11µM | – | – | ? | –
O=C(CSc1cccc[n+]1[O-])c1cc(Cl)ccc1Cl | – | – | – | 5.01µM | – | –
Cc1ccc2nc(SCCCCOc3ccccc3)[nH]c2c1 | – | – | – | 56µM | – | –
COc1cc(-c2cnc3c(NC=O)cc(-c4cccc(C(F)(F)F)c4)cn23)cc(OC)c1OC | – | ? | – | –[18.4 µM] | ? | ·
CN1/C(=C\C(=O)c2cccs2)Sc2ccccc21 | – | – | – | – | · | 11.2µM
Cc1ccc(C(=O)N/N=C/c2c(O)ccc3ccccc23)cn1 | – | ? | – | – | 2.2µM | –
CCOc1ccc(C(=O)Nc2cc(C)ccn2)cc1 | – | – | ? | 39.8µM | – | ?
CCN1CCN(C(=O)N[C@H](C(=O)N[C@@H]2C(=O)N3[C@@H](C(=O)O)C(C)(C)S[C@@H]23)c2ccccc2)C(=O)C1=O | · | · | – | · | · | ·
CC1CSc2nc3sc4c(c3c(=O)n21)CCCC4 (centres undefined) | – | – | – | 22µM | · | –
COc1ccc(CCn2c(C)ccc2C)cc1OC | · | · | · | · | · | –
O=[N+]([O-])c1cccc(C2NCC(c3ccccc3Cl)c3c2[nH]c2ccccc32)c1 (centres undefined) | ? | – | – | – | – | –
Fc1ccccc1Nc1nc2ccccc2o1 | – | – | ? | ? | ? | 16µM
O=c1cc2oc3cc(O)c(O)cc3c(-c3ccccc3O)c-2cc1O | 1.1µM | – | – | · | – | –
CCOc1ccc2c(c1)-c1c(ssc1=S)C(C)(C)N2 | 19µM | ? | – | – | ? | –
CC(=O)Nc1ccc(NC(=O)/C=C/c2ccc3c(c2)OCO3)cc1 | – | – | – | – | – | –
CCOC(=O)Cc1csc(NC(=O)c2ccoc2C)n1 | – | · | – | – | · | 14µM
CCNC1=C(Cl)C(=O)c2ccccc2C1=O | – | ? | – | 15.8µM | · | –

Screens: PubChem BioAssay, National Center for Advancing Translational Sciences (NCATS)
